Assay results as given in PubChem BioAssay (Tox21).
“And” between values parts separate entries of the source, which are not always exact repeats. Equal entries are not always repeated. Results filed as inconclusive are left out. A call without a number means that no potency is given here. Unmarked numbers belong to inactive results. The source made the active and inactive calls. Calls come from the whole dose curve; as a rule, active = well fitted cell-killing curve with a large enough effect in the repeat runs; inconclusive = weak or mixed curves, or effect the other way; inactive = flat fitted curve, though single readings scatter.

What was measured:
[1] = cAMP Responsive Elements (CRE) small molecule antagonists, cell-based qHTS assay: qHTS cell viability counter screen (AID 2060913); settings: CRE-bla HEK293T viability, CellTiter-Glo luminescence, 5 h; series mostly up to 92.4 µM; note: nearly all actives have a fitted effect of over 40% in size
Procedure, shortened: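 Cytotoxicity counter screen multiplexed with the CRE-bla antagonist read: HEK293T cells in DMEM with dialyzed FBS and 25 mM HEPES were treated 3 hrs under 0.25 uM final NKH477, then viability measured by CellTiter-Glo luminescence.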

[2] = cAMP Responsive Elements (CRE) small molecule agonists, cell-based qHTS assay: qHTS cell viability counter screen (AID 2060914); settings: CRE-bla HEK293T viability, CellTiter-Glo luminescence, 5 h; series mostly up to 92.4 µM; note: nearly all actives have a fitted effect of over 50% in size
Procedure, shortened: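 Luminescence read-out (CellTiter-Glo, 30 min RT) of ATP-based viability in CRE-bla HEK 293T cells, run in the same wells as the β-lactamase reporter assay after 3 h compound treatment at 37 °C.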
Potency is the fitted concentration of half-maximal effect.

CCCCCCCCCCCCCC(=O)OC
Potency [1]: inactive
Potency [2]: inactive

C/C=C(\C)C(=O)OCc1ccccc1
Potency [1]: inactive
Potency [2]: inactive

CCCCCCCCCC(=O)OCC
Potency [1]: inactive
Potency [2]: inactive

C=CCOC(=O)CC(C)C
Potency [1]: inactive
Potency [2]: inactive

CCCC(C)C(O)CC (stereo not given)
Potency [1]: inactive
Potency [2]: inactive

CCCn1cc[n+](C)c1C
Potency [1]: inactive
Potency [2]: inactive

O=C(NCCN1CCOCC1)c1ccc(Cl)cc1
Potency [1]: inactive
Potency [2]: inactive

C=CC(=O)OCC[N+](C)(C)C
Potency [1]: inactive
Potency [2]: inactive

CCOC(=O)N1CCC(=C2c3ccc(Cl)cc3CCc3cccnc32)CC1
Potency [1]: inactive
Potency [2]: inactive

CC1=C(C)C(=O)C(CCCCC#CCCCC#CCO)=C(C)C1=O
Potency [1]: inactive
Potency [2]: inactive

Nc1ccccn1
Potency [1]: inactive
Potency [2]: inactive

COC(=O)C1=C(C)NC(C)=C(C(=O)O[C@@H]2CCCN(Cc3ccccc3)C2)[C@@H]1c1cccc([N+](=O)[O-])c1
Potency [1]: inactive
Potency [2]: inactive

CS(=O)(=O)Nc1ccc([N+](=O)[O-])cc1Oc1ccccc1
Potency [1]: inactive
Potency [2]: inactive

N#Cc1ccc(C2CCCc3cncn32)cc1 (stereo not given)
Potency [1]: inactive
Potency [2]: inactive

C=CCc1cc(OC)c(O)c(C(=O)NCCO)c1
Potency [1]: inactive
Potency [2]: inactive

c1ccc(SCCSc2ccccc2)cc1
Potency [1]: inactive
Potency [2]: inactive

O=C1[C@H]2CCCC[C@H]2C(=O)N1CCCCN1CCN(c2nsc3ccccc23)CC1
Potency [1]: inactive
Potency [2]: inactive

[Cl][Au]([Cl])[Cl]
Potency [1]: inactive
Potency [2]: inactive

O=c1[nH]c(=O)c2cn[nH]c2[nH]1
Potency [1]: inactive
Potency [2]: inactive

CCC(=O)OC
Potency [1]: inactive
Potency [2]: inactive

COC(=O)CCCCC(=O)OC
Potency [1]: inactive
Potency [2]: inactive

Nc1ccc(F)cc1
Potency [1]: inactive
Potency [2]: inactive

OCCO
Potency [1]: inactive
Potency [2]: inactive

O=C1CCCCCN1
Potency [1]: inactive
Potency [2]: inactive

Cn1cc[nH]c1=S
Potency [1]: inactive
Potency [2]: inactive

COc1ccc(OC(=O)N(CC(=O)O)Cc2ccc(OCCc3nc(-c4ccccc4)oc3C)cc2)cc1
Potency [1]: inactive
Potency [2]: inactive

CSc1ccc2c(c1)N(CCC1CCCCN1C)c1ccccc1S2 (stereo not given)
Potency [1]: 60.9 µM (active)
Potency [2]: 60.9 µM (active)

CCO[C@H](Cc1ccc(OCCc2ccc(OS(C)(=O)=O)cc2)cc1)C(=O)O
Potency [1]: inactive
Potency [2]: inactive

CCCC(=O)Nc1ccc(O)c(C(C)=O)c1
Potency [1]: inactive
Potency [2]: inactive

CN(C)CCCNCCC#N
Potency [1]: inactive
Potency [2]: inactive

CC(C)NCC(O)COc1cccc2[nH]ccc12 (stereo not given)
Potency [1]: inactive
Potency [2]: inactive

CCOC(=O)c1ccc(C#Cc2ccc3c(c2)C(C)(C)CCS3)nc1
Potency [1]: inactive
Potency [2]: inactive

C1COCCN1
Potency [1]: inactive
Potency [2]: inactive

COc1ccc2c(c1)C(=O)N(CCc1ccc(S(=O)(=O)NC(=O)NC3CCCCC3)cc1)C(=O)C2(C)C
Potency [1]: inactive
Potency [2]: inactive

CCCCN(CCCC)CCC(O)c1cc2c(Cl)cc(Cl)cc2c2cc(C(F)(F)F)ccc12 (stereo not given)
Potency [1]: inactive
Potency [2]: inactive

CCOc1nc(F)cc2nc(S(=O)(=O)Nc3c(Cl)cccc3C(=O)OC)nn12
Potency [1]: inactive
Potency [2]: inactive

CO[C@@H]1[C@@H](OC(N)=O)[C@@H](O)[C@H](Oc2ccc3c(O)c(NC(=O)c4ccc(O)c(CC=C(C)C)c4)c(=O)oc3c2C)OC1(C)C
Potency [1]: inactive
Potency [2]: inactive

OC(Cn1cncn1)(Cn1cncn1)c1ccc(F)cc1F
Potency [1]: inactive
Potency [2]: inactive

CCc1nn(CCCN2CCN(c3cccc(Cl)c3)CC2)c(=O)n1CCOc1ccccc1
Potency [1]: inactive
Potency [2]: inactive

Nc1ccc(N=Nc2ccccc2)c(N)n1
Potency [1]: inactive
Potency [2]: inactive

COC(=O)c1cccc(Cl)c1
Potency [1]: inactive
Potency [2]: inactive

CC1(C)Cc2cccc(N)c2O1
Potency [1]: inactive
Potency [2]: inactive

O=S1(=O)CCCO1
Potency [1]: inactive
Potency [2]: inactive

CCCCCCCCCCCCCCCCI
viability change, negative = cytotoxic [1]: 12.3% [at 18.9 µM]
activity change, negative = cytotoxicity [2]: -9.53% [at 18.9 µM]

CC(N)CCCC(C)(C)O (stereo not given)
Potency [1]: inactive
Potency [2]: inactive

Cc1ccc(S(=O)(=O)O)cc1
Potency [1]: inactive
Potency [2]: inactive

Cn1c(=O)c2[nH]c(Br)nc2n(C)c1=O
Potency [1]: inactive
Potency [2]: inactive

CCn1c(=O)c2c(nc(/C=C/c3ccc(OC)c(OC)c3)n2C)n(CC)c1=O
Potency [1]: inactive
Potency [2]: inactive

CCCCCCC(O)CO (stereo not given)
Potency [1]: inactive
Potency [2]: inactive

Cc1ccc(C)c(C)c1
Potency [1]: inactive
Potency [2]: inactive

Cc1cc2c(s1)Nc1ccccc1N=C2N1CCN(C)CC1
Potency [1]: inactive
Potency [2]: inactive

C=CC(=O)OCCCCCCCCCC
Potency [1]: inactive
Potency [2]: inactive

Nc1nc(CC(=O)O)cs1
Potency [1]: inactive
Potency [2]: inactive

CO[C@]1(NC(=O)CSC(F)F)C(=O)N2C(C(=O)O)=C(CSc3nnnn3CCO)CO[C@H]21
Potency [1]: inactive
Potency [2]: inactive

CN1CCC(=C2c3ccccc3CCc3cccnc32)CC1
Potency [1]: inactive
Potency [2]: inactive

CC(C(=O)O)c1ccc(/C=C2\CCCCC2=O)cc1 (stereo not given)
Potency [1]: inactive
Potency [2]: inactive

CO
Potency [1]: inactive
Potency [2]: inactive

CC(=O)[C@H]1CC[C@H]2[C@@H]3C=CC4=CC(=O)CC[C@@]4(C)[C@@H]3CC[C@]12C
Potency [1]: inactive
Potency [2]: inactive

C[C@@]12CCC[C@H]1[C@@H]1CC[C@H]3C[C@@H](O)CC[C@]3(C)[C@H]1CC2
Potency [1]: inactive
Potency [2]: inactive

CCCC(=O)O[C@]1(C(=O)COC(=O)CC)CC[C@H]2[C@@H]3CCC4=CC(=O)CC[C@]4(C)[C@H]3[C@@H](O)C[C@@]21C
viability change, negative = cytotoxic [1]: 9.89% [at 18.9 µM]
activity change, negative = cytotoxicity [2]: -7.63% [at 18.9 µM]

C=CCCCCCCCCOC(C)=O
Potency [1]: inactive
Potency [2]: inactive

CN(C)c1ccncc1
Potency [1]: inactive
Potency [2]: inactive

CCC(=O)CC
Potency [1]: inactive
Potency [2]: inactive

CC(C)c1ccccc1N
Potency [1]: inactive
Potency [2]: inactive

CCOC(=O)COC(=O)c1cc(Oc2ccc(C(F)(F)F)cc2Cl)ccc1[N+](=O)[O-]
Potency [1]: inactive
Potency [2]: inactive

NC(=O)N(O)[C@@H]1COc2cc(OCc3ccccc3)ccc21
Potency [1]: inactive
Potency [2]: inactive

O=C(O)CCCCCCC(=O)O
Potency [1]: inactive
Potency [2]: inactive

CC(=O)c1c(C)cc(C(C)(C)C)cc1C
Potency [1]: inactive
Potency [2]: inactive

CCCCCCCCCCOS(=O)(=O)O
Potency [1]: inactive
Potency [2]: inactive

COC(=O)c1ccc2cc(C(=O)OC)ccc2c1
viability change, negative = cytotoxic [1]: 9.85% [at 18.9 µM]
activity change, negative = cytotoxicity [2]: -17.3% [at 18.9 µM]

C#Cc1ccc(-c2ccccc2F)cc1
Potency [1]: inactive
Potency [2]: inactive

CC1CCC(C(C)C)C(O)C1 (stereo not given)
Potency [1]: inactive
Potency [2]: inactive

Nc1c2c(nc3ccccc13)CCCC2
Potency [1]: inactive
Potency [2]: inactive

CC(=O)[C@H]1CC[C@H]2[C@@H]3CCC4=CC(=O)CC[C@]4(C)[C@H]3CC[C@]12C
Potency [1]: 60.8 µM (active) and 61.1 µM (active)
Potency [2]: inactive

CC(C)Nc1ccccc1
Potency [1]: inactive
Potency [2]: inactive

Nc1cccc(S(=O)(=O)c2cccc(N)c2)c1
Potency [1]: inactive
Potency [2]: inactive

CCOC(=O)[C@@](C)(N)Cc1ccc(O)c(O)c1
Potency [1]: inactive
Potency [2]: inactive

CC(C)n1nc(-c2cc3cc(O)ccc3[nH]2)c2c(N)ncnc21
Potency [1]: inactive
Potency [2]: inactive

NC(N)=O
Potency [1]: inactive
Potency [2]: inactive

CC1(C)C(C=C(Cl)Cl)C1C(=O)OCc1cccc(Oc2ccccc2)c1 (stereo not given)
Potency [1]: inactive
Potency [2]: inactive

CC(C=O)Cc1ccc(C(C)(C)C)cc1 (stereo not given)
Potency [1]: inactive
Potency [2]: inactive

CC(C)C(=O)Nc1cccc(C2CN3CCSC3=N2)c1 (stereo not given)
Potency [1]: inactive
Potency [2]: inactive

COc1ccc(-c2ccc3cc(C(=O)O)ccc3c2)cc1C12CC3CC(CC(C3)C1)C2
Potency [1]: inactive
Potency [2]: inactive

C[Si](C)(C)O[Si](C)(C)O[Si](C)(C)C
Potency [1]: inactive
Potency [2]: inactive

CCC(C)(C)c1cc(O)c(C(C)(C)CC)cc1O
Potency [1]: inactive
Potency [2]: inactive

CCOC(=O)c1ccc(O)cc1
Potency [1]: inactive
Potency [2]: inactive

CN1CCN(C(=O)C2CCCCC2)CC1
Potency [1]: inactive
Potency [2]: inactive

CC(c1cc(C(C)(C)C)cc(C(C)(C)C)c1O)c1cc(C(C)(C)C)cc(C(C)(C)C)c1O
Potency [1]: inactive
Potency [2]: inactive

COC(=O)c1ccc(C(=O)OC)c(C(=O)OC)c1
Potency [1]: inactive
Potency [2]: inactive

O=C(O)CCCc1ccccc1
Potency [1]: inactive
Potency [2]: inactive

CCCCCCCN
Potency [1]: inactive
Potency [2]: inactive

COc1ccccc1OCC(O)CN1CCN(CC(=O)Nc2c(C)cccc2C)CC1 (stereo not given)
Potency [1]: inactive
Potency [2]: inactive

COc1cccc(OC)c1C(=O)N[C@@H]1C(=O)N2[C@@H]1SC(C)(C)[C@@H]2C(=O)O
Potency [1]: inactive
Potency [2]: inactive

Nc1ccccc1Nc1ccccc1
Potency [1]: inactive
Potency [2]: inactive

Cc1cnc(C)c(C)n1
Potency [1]: inactive
Potency [2]: inactive

CC1(CO)CN(c2ccccc2)NC1=O (stereo not given)
Potency [1]: inactive
Potency [2]: inactive

CC[C@@H]1C[C@H](N(Cc2cc(C(F)(F)F)cc(C(F)(F)F)c2)C(C)=O)c2cc(C(F)(F)F)ccc2N1C(=O)OC(C)C
Potency [1]: inactive
Potency [2]: inactive

O=C(CC(=O)C(F)(F)F)c1ccccc1
Potency [1]: inactive
Potency [2]: inactive

Cc1c(C)n(Cc2ccccc2)c2ccc(C(=O)OCCN(C)C)cc12
Potency [1]: inactive
Potency [2]: inactive

CCn1cc(C(=O)O)c(=O)c2cnc(N3CCNCC3)nc21
Potency [1]: inactive
Potency [2]: inactive

CC(C)(Oc1ccc(C2CC2(Cl)Cl)cc1)C(=O)O (stereo not given)
Potency [1]: inactive
Potency [2]: inactive

Cc1ccc([N+](=O)[O-])c(C)c1
Potency [1]: inactive
Potency [2]: inactive

Cn1c(=O)c2c(ncn2CC(O)CO)n(C)c1=O (stereo not given)
Potency [1]: inactive
Potency [2]: inactive

CC(C)C(=O)OC/C=C/c1ccccc1
Potency [1]: inactive
Potency [2]: inactive

CC(=O)Nc1ccc(O)cc1
Potency [1]: inactive
Potency [2]: inactive

[O-][n+]1ccc(Cl)cc1
Potency [1]: inactive
Potency [2]: inactive

CCCCCNCCCCC
Potency [1]: inactive
Potency [2]: inactive

CC(=O)[O][Al]
Potency [1]: inactive
Potency [2]: inactive

c1ccc2occc2c1
Potency [1]: inactive
Potency [2]: inactive

COc1cc2c(cc1N)oc1ccccc12
Potency [1]: inactive
Potency [2]: inactive

COc1cc(S(N)(=O)=O)cc(C(=O)O)c1OC
Potency [1]: inactive
Potency [2]: inactive

C#CC(C)(O)CC(C)C (stereo not given)
Potency [1]: inactive
Potency [2]: inactive

COc1ccc(CCN(C)CCCN2CCc3cc(OC)c(OC)cc3CC2=O)cc1OC
Potency [1]: inactive
Potency [2]: inactive

CCCCCCCCCCC=O
Potency [1]: inactive
Potency [2]: inactive

C=CC(C)(CCC=C(C)C)OC(=O)CC(C)C (stereo not given)
Potency [1]: inactive
Potency [2]: inactive
